Experimental findings from PubChem BioAssay (EPA / NIEHS) are described below.

For test [1], the target named is human Neurokinin, NK2 Receptor, TACR2 (gene 6865) (UniProt P21452). In words: NVS_GPCR_hNK2: NovaScreen (NVS) G Protein-Coupled Receptor Assay for human Neurokinin, NK2 Receptor (AID 2283278).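 Also: actives reduce bound radioligand signal relative to DMSO baseline.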 Summed up: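 CHO-derived membrane protein, radioligand displacement, filter scintillation read at 4 h post-dose. Single-point 25 uM in duplicate, then concentration series for actives; DMSO as negative control.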
Sequence of human Neurokinin, NK2 Receptor, TACR2 (gene 6865) (P21452 whole entry, looked up): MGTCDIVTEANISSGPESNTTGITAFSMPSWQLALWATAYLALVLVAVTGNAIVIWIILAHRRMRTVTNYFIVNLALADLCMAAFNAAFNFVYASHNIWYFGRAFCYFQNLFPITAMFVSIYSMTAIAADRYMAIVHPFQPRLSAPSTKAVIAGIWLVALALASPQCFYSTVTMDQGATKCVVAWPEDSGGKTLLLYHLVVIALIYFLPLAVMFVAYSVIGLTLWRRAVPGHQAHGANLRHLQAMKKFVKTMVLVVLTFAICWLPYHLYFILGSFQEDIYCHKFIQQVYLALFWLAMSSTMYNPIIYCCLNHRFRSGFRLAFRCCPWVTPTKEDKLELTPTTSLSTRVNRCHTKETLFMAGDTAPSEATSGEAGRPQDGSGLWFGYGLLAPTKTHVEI

The target in test [2] is human Matrix Metalloproteinase-9 (MMP9), MMP9 (gene 4318) (UniProt P14780). In words: NVS_ENZ_hMMP9: NovaScreen (NVS) Enzymatic Assay for human Matrix Metalloproteinase-9 (MMP9) (AID 2283190).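 Also: cell-free recombinant MMP9 protease activity read by fluorescent substrate signal; active means inhibition seen as loss of fluorescence signal versus DMSO.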 Summed up: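 Extracted enzyme, fluorescent substrate, 1 h post-dose read. Single conc 25 uM in duplicate, then concentration series for actives. Activity = signal loss relative to DMSO negative control.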
Sequence of human Matrix Metalloproteinase-9 (MMP9), MMP9 (gene 4318) (P14780 whole entry, looked up): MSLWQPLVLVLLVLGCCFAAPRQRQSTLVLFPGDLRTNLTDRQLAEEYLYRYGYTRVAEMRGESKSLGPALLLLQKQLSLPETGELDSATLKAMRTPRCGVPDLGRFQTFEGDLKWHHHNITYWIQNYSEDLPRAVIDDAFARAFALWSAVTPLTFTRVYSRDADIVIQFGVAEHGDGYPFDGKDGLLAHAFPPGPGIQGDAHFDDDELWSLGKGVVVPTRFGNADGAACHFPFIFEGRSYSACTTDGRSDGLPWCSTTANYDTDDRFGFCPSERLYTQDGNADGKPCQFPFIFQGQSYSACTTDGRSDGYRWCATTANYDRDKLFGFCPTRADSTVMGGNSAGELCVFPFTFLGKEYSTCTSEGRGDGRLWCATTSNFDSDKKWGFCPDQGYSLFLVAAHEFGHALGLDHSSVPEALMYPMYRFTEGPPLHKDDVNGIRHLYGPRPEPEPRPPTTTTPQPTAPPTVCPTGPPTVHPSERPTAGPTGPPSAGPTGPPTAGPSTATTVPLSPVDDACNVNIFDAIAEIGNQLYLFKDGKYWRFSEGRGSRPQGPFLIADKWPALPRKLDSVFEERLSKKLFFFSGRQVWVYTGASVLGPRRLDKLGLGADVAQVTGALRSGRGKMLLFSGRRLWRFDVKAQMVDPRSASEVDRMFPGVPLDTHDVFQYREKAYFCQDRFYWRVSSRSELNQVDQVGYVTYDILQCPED

The target in test [3] is human Thromboxane A2 Receptor (TXA2), TBXA2R (gene 6915) (UniProt P21731). In words: NVS_GPCR_hTXA2: NovaScreen (NVS) G Protein-Coupled Receptor Assay for human Thromboxane A2 Receptor (TXA2) (AID 2283282).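 Also: actives reduce bound radioligand signal relative to DMSO baseline.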 Summed up:
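Human platelet-derived receptor preparation incubated with test chemical and radiolabelled ligand for 1 hour, cell-free. Bound label was separated by filtration and counted; displacement relative to DMSO controls gave activity, screened at 25 uM, then titrated.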

The target of test [4] is human Adenosine A1 Receptor (AdoRA1), ADORA1 (gene 134) (UniProt P30542). The test is described as follows: NVS_GPCR_hAdoRA1: NovaScreen (NVS) G Protein-Coupled Receptor Assay for human Adenosine A1 Receptor (AdoRA1) (AID 2283254). In a few lines:
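Membranes from human cortical tissue were incubated with radioligand and test chemical for 1 hour, then filtered and counted. Activity was taken as signal loss relative to DMSO, screened at 25 uM in duplicate before concentration-response follow-up.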

Test [5] addresses rat Peripheral-type Benzodiazepine Receptor (PBR), Tspo (gene 24230) (UniProt P16257). In words: NVS_MP_rPBR: NovaScreen (NVS) Membrane Protein Assay for rat Peripheral-type Benzodiazepine Receptor (PBR) (AID 2283335). In a few lines:
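Rat kidney membranes; radioligand binding with displacement, filter-based scintillation counting, 1 h incubation. Primary screen in duplicate at 25 uM, actives followed in concentration series; loss of binding vs DMSO.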

In test [6] the target is Estrogen receptor (Homo sapiens) (UniProt P03372). The test is described as follows: NVS_NR_hER: NovaScreen (NVS) Nuclear Receptor Binding Assay for human Estrogen Receptor (ER) (AID 2283348). In a few lines:
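Scintillation signal from bound radioligand was measured 18 hours after chemical addition to cell-free MCF7 protein extracts, with DMSO as baseline. Activity was scored as signal loss; compounds ran first at 25 uM in duplicate.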

Test [7] concerns the target human Phosphoinositide 3-kinase alpha (PI3Ka), PIK3CA (gene 5290) (UniProt P42336). The test is described as follows: NVS_ENZ_hPI3Ka: NovaScreen (NVS) Enzymatic Assay for human Phosphoinositide 3-kinase alpha (PI3Ka) (AID 2283196). Summed up: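 Fluorescence/mobility-shift readout of substrate conversion by recombinant enzyme, 1 h post-dosing. Primary screen in duplicate at 25 uM; actives (e.g. ≥30% inhibition) retested in singleton concentration-response, top concentration 50 uM.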

Test [8] has as its target human Vascular Endothelial Growth Factor Receptor 1 (VEGFR1), FLT1 (gene 2321) (UniProt P17948). In words: NVS_ENZ_hVEGFR1: NovaScreen (NVS) Enzymatic Assay for human Vascular Endothelial Growth Factor Receptor 1 (VEGFR1) (AID 2283226). In a few lines:
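Cell-free assay of recombinant human VEGFR1 kinase with substrate, measured 1 h after dosing; fluorescence with electrophoretic mobility-shift separation of substrate and product, referenced to DMSO; primary screen at 25 uM in duplicate, actives then run in concentration series.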

The target of test [9] is D(1A) dopamine receptor (Homo sapiens) (UniProt P21728). In words: NVS_GPCR_hDRD1: NovaScreen (NVS) G Protein-Coupled Receptor Assay for human Dopamine Receptor D1 (DRD1) (AID 2283269). In a few lines:
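Cell-free radioligand binding to human DRD1 from HEK293 membranes, read 1 h after dosing by filter-based scintillation counting. Loss of signal versus DMSO baseline marks displacement. Primary screen at 25 uM single concentration in duplicate; actives followed up in concentration series.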

For test [10], the target named is human Adenosine A2a Receptor (AdoRA2a), ADORA2A (gene 135) (UniProt P29274). In words: NVS_GPCR_hAdoRA2a: NovaScreen (NVS) G Protein-Coupled Receptor Assay for human Adenosine A2a Receptor (AdoRA2a) (AID 2283256). In a few lines:
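Radioligand displacement on HEK293-derived membrane protein, cell-free; filter-based scintillation counting 1.5 hours after dosing, loss of signal vs DMSO. Single-point duplicate screen at 25 uM, actives retested in concentration series.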

Test [11] deals with Sodium channel protein type 1 subunit alpha (Rattus norvegicus) (UniProt P04774). The test is described as follows: NVS_IC_rNaCh_site2: NovaScreen (NVS) Ion Channel Assay for rat Sodium Channel, Site 2 (NaCh) (AID 2283322).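 Also: hit means loss of radioligand binding signal relative to DMSO so AC50 marks displacement.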 Summed up:
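Membranes: rat forebrain. Format: competitive radioligand displacement, filter separation, scintillation readout, 1 h exposure. Primary screen in duplicate at 25 uM; actives retested in concentration series.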

For test [12], the target named is sheep Cyclooxygenase-1 (Cox1), PTGS1 (gene 443551) (UniProt P05979). The test is described as follows: NVS_ENZ_oCOX1: NovaScreen (NVS) Enzymatic Assay for sheep Cyclooxygenase-1 (Cox1) (AID 2283239).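 Also: actives reduce cyclooxygenase activity so potencies are for inhibitors.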 Summed up: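 Absorbance read-out of cyclooxygenase activity in a cell-free preparation from sheep seminal vesicles, taken 0.66 hour after dosing. Initial testing was in duplicate at 25 uM, and confirmatory testing was run in concentration series.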
Sequence of sheep Cyclooxygenase-1 (Cox1), PTGS1 (gene 443551) (P05979 whole entry, looked up): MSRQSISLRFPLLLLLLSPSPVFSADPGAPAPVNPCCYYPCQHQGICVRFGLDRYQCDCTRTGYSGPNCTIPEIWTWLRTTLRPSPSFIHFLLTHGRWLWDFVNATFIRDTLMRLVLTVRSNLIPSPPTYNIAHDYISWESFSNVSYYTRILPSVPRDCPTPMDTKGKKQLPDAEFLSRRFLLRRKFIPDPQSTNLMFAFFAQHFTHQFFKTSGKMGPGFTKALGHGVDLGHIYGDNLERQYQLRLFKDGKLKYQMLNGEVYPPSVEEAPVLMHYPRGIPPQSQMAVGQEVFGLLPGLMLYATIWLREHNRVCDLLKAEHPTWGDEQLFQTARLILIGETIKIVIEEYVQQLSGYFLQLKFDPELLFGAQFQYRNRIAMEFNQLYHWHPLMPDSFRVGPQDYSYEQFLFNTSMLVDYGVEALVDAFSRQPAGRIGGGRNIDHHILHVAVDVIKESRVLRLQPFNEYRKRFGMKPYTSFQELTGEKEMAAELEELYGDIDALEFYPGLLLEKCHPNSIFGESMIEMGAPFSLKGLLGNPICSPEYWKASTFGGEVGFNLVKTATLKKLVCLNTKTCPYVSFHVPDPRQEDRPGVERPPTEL

Test [13] is described as follows: NVS_IC_rCaBTZCHL: NovaScreen (NVS) Ion Channel Assay for Calcium Channel, Type L, Benzothiazepine Site (CaBTZCHL) (AID 2283337). Summed up: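 Scintillation counting of filter-bound radioligand gave the read-out, with reduced binding versus DMSO scored as activity. Membranes came from rat cortex and were read 1.5 h after compound addition. Chemicals were screened first in duplicate at 25 uM.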

Test [14] addresses Muscarinic acetylcholine receptor M2 (Homo sapiens) (UniProt P08172). The test is described as follows: NVS_GPCR_hM2: NovaScreen (NVS) G Protein-Coupled Receptor Assay for human Muscarinic, M2 Receptor (AID 2283273). In a few lines: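 CHO membrane prep, radioligand + test compound, 1 h; filtration, scintillation count. Screen 25 uM duplicate → conc. series for actives. Readout: decrease in binding vs DMSO control.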

For test [15], the target named is human Opioid Receptor Mu (Opiate Mu), OPRM1 (gene 4988) (UniProt P35372). The test is described as follows: NVS_GPCR_hOpiate_mu: NovaScreen (NVS) G Protein-Coupled Receptor Assay for human Opioid Receptor Mu (Opiate Mu) (AID 2283290).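 Also: hits lower bound tracer signal versus DMSO meaning displacement of the ligand.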 Summed up: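 Cell-free radioligand binding to membranes from CHO cells expressing the receptor; bound tracer measured by filter-based scintillation counting 2.5 hours after dosing. Loss of signal versus DMSO baseline reflects displacement; primary screen at 25 uM in duplicate, actives followed up in concentration series.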

Results filed as inconclusive are left out. Activity calls are given as the source filed them. The calls were made as follows: active = hit-call score of the fitted dose curve at least 0.9, where 1 is the maximum; inconclusive = response in the unintended direction; inactive = score below 0.9.

Sequence of D(1A) dopamine receptor (Homo sapiens) (P21728 whole entry, looked up): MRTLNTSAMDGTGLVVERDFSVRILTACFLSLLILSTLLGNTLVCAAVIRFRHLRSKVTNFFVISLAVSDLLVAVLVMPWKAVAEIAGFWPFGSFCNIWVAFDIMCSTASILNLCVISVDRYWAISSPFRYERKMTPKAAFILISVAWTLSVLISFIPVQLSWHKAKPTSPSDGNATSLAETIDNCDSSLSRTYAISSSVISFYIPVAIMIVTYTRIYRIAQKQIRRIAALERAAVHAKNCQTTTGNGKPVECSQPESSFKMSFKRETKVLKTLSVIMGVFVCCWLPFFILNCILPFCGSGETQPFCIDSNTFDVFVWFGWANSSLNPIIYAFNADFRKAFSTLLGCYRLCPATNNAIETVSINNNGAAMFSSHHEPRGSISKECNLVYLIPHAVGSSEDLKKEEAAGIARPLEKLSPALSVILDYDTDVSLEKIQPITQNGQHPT
Sequence of human Adenosine A2a Receptor (AdoRA2a), ADORA2A (gene 135) (P29274 whole entry, looked up): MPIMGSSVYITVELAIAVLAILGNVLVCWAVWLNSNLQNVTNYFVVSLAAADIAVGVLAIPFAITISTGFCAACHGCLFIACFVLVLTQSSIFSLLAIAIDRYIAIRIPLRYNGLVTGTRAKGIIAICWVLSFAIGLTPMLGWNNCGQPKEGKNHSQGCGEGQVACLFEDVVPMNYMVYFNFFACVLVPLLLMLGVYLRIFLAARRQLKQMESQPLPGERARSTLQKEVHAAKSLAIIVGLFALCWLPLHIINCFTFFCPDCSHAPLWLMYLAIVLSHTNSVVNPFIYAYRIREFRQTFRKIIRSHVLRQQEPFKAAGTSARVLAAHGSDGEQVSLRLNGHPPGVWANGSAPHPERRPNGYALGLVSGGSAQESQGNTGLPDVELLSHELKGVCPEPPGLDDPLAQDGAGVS
Sequence of Estrogen receptor (Homo sapiens) (P03372 whole entry, looked up): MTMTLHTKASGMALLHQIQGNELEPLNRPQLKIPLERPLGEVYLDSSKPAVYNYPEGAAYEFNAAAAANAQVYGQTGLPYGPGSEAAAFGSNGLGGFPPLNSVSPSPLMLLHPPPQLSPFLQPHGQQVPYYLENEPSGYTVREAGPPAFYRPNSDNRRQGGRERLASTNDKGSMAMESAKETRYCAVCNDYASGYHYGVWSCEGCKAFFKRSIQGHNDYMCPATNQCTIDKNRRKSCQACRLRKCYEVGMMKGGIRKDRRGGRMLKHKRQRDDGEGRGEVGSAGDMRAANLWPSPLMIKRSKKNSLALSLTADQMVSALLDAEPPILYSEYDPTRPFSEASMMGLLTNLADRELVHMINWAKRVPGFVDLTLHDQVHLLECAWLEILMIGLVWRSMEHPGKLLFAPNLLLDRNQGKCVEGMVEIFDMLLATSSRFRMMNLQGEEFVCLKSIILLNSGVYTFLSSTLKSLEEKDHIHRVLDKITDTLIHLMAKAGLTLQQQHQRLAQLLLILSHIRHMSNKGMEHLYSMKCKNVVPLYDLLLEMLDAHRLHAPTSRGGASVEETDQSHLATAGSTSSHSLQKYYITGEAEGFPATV
Sequence of human Phosphoinositide 3-kinase alpha (PI3Ka), PIK3CA (gene 5290) (P42336 whole entry, looked up): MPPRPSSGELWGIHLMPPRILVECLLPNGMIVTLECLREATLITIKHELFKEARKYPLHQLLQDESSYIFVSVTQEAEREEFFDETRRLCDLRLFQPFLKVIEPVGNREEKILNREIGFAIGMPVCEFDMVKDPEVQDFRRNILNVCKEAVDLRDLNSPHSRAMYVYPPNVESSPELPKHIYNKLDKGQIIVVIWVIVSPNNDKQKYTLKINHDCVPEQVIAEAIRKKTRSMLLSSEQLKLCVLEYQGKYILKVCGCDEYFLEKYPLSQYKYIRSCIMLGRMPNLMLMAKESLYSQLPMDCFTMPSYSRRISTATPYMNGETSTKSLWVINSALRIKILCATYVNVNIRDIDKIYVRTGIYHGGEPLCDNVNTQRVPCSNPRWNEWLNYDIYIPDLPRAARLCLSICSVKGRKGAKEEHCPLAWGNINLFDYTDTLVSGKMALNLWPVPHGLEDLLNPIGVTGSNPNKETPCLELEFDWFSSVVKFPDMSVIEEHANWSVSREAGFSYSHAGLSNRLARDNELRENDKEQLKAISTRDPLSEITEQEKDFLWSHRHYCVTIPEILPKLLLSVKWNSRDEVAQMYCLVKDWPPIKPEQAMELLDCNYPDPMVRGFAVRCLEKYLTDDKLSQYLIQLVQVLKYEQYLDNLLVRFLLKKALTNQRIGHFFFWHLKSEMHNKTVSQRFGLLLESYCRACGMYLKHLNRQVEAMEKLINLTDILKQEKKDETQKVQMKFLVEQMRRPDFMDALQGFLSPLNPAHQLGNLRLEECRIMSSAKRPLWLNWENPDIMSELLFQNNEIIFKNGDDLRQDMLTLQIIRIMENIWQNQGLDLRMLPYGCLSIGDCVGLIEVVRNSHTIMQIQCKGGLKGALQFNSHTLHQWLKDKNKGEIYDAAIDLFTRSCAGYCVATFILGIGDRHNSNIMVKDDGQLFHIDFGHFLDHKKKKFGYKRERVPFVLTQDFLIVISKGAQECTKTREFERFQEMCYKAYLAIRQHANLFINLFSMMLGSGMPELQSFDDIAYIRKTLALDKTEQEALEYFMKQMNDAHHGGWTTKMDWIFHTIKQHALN
Sequence of Muscarinic acetylcholine receptor M2 (Homo sapiens) (P08172 whole entry, looked up): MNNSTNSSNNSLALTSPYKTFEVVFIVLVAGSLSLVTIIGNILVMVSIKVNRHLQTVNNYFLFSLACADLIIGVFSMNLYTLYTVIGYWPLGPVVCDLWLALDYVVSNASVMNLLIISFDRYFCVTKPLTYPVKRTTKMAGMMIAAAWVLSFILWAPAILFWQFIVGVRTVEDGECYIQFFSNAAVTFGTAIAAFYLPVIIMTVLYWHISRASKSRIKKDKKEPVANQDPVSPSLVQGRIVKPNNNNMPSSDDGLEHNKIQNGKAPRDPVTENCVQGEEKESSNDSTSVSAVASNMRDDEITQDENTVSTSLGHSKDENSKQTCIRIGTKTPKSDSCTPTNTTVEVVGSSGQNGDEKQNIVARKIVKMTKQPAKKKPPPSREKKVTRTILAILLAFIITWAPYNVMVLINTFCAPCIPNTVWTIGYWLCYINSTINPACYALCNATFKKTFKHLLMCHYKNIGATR
Sequence of rat Peripheral-type Benzodiazepine Receptor (PBR), Tspo (gene 24230) (P16257 whole entry, looked up): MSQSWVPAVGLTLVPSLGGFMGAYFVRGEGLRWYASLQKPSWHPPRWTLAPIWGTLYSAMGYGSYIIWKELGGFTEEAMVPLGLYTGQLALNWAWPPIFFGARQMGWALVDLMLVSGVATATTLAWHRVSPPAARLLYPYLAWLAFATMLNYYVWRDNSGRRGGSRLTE

Usually AC50 stands for the concentration at which the activity in the assay is half-maximal. As to `O=C(Cl)c1cc(C(=O)Cl)cc(C(=O)Cl)c1`, the AC50 in test [1] is 15 µM (active).
With `CCC(C)C=O` (stereo unspecified), the AC50 in test [2] was 8.8 µM (active).
Take `Cc1ccc(C2OC[C@@H]3OC(c4ccc(C)cc4)O[C@H]([C@H](O)CO)[C@@H]3O2)cc1` (stereo partly specified): in test [3], the compound was classed as inactive.
Consider `O=C(Nc1ccccc1SSc1ccccc1NC(=O)c1ccccc1)c1ccccc1`, for which, in [4], the AC50 is 25 µM (active). The compound was called inactive in [5] and in test [6].
For `CNC(=S)N(C)C`, in test [2], the AC50 was 1.04 µM (active). In addition, the compound was classed as inactive in test [7] and in [8].
Regarding `CCC(CC)C(=O)O`, in test [9], the call was inactive.
On to `COCCOCCOCCOCCOC`, for which the result in test [7] was inactive.
As for `CC(C)(c1cc(Br)c(OCCO)c(Br)c1)c1cc(Br)c(OCCO)c(Br)c1`, the AC50 in [7] was 2.62 µM (active).
Consider `COCc1c(C(C)C)nc(C(C)C)c(/C=C/[C@@H](O)C[C@@H](O)CC(=O)O)c1-c1ccc(F)cc1`, for which the compound was called inactive in [10]. In addition, the AC50 in [11] is 1.81 µM (active).
Take `CCO[Si](CCCN=C=O)(OCC)OCC`: the result in test [12] and in test [13] was inactive.
Take `O=c1c2ccccc2oc2ccccc12`: the compound was called inactive in [10].
As for `CCOc1nc(F)cc2nc(S(=O)(=O)Nc3c(Cl)cccc3C(=O)OC)nn12`, the AC50 in test [9] is 25 µM (active).
In the case of `C/C=C\C/C=C/CCCCCCCCOC(C)=O`, the AC50 in test [2] is 13.7 µM (active); in test [12], 25 µM (active); in test [5] it was 17.2 µM (active). Moreover, in [6], the outcome was inactive.
Consider `N#[N+]c1ccc2c(S(=O)(=O)[O-])cccc2c1O`, for which the outcome in test [7] was inactive. Moreover, the AC50 in [12] was 5.62 µM (active).
Regarding `CC(C)c1ccc(C=O)cc1`, the call in test [10] and in test [14] was inactive.
For the compound `CCCCCCCCCCCCCCCC[N+](C)(C)CC`, the outcome in test [2], in [8], in [11] and in [6] was inactive. The AC50 in test [7] was 1.95 µM (active); in test [10], 44.2 µM (active); in test [9], 1.95 µM (active); in test [14] it was 0.395 µM (active); in [1], 1.78 µM (active); in [15], 2.05 µM (active).
